This is an account of results in PubChem BioAssay AID624330 (Southern Research Specialized Biocontainment Screening …, 2012).

Among all 340,000 compounds or so, about 2,100 (0.62%) were called active.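 The calls were made as follows: active = first-screen hits whose inhibition reached a set limit at any dose in the follow-up dose series; inconclusive = inhibition above the set first-screen limit but never retested; inactive = the rest.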 A selection follows. Entries with a potency or affinity are not part of this list.

Sequence of Rac GTPase-activating protein 1 (Homo sapiens) (Q9H0H5 whole entry, looked up): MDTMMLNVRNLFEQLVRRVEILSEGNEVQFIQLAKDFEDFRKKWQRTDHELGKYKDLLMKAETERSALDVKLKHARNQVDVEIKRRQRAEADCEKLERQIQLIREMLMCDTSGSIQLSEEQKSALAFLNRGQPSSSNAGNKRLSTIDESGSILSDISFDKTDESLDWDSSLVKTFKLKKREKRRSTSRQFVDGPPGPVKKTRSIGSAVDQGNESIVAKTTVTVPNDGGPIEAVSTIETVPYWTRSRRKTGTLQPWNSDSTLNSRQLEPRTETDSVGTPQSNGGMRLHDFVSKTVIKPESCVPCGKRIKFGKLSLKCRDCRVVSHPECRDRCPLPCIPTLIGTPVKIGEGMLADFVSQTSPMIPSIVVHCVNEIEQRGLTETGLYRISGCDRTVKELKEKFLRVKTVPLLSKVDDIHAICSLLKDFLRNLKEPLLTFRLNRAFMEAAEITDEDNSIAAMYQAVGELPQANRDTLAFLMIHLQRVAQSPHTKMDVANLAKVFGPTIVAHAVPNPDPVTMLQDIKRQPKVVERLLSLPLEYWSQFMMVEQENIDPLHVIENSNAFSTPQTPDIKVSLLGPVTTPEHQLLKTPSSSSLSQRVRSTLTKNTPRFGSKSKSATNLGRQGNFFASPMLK

This experiment addresses Rac GTPase-activating protein 1 (Homo sapiens) (UniProt Q9H0H5). In words: blockers of MgcRacGAP-driven Rac1 GTP hydrolysis – biochemical, ADP Hunter fluorescence, primary and confirmatory, confirmation (AID 624330).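 Also: fluorescence reports GDP produced by GAP-driven GTP hydrolysis.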 To be noted: MgcRacGAP-stimulated Rac1 GTP hydrolysis, at 30 µM, hits give high values, GST-tagged Rac1 F28L mutant substrate.
Broadly, the inhibition is the change of the read-out against control, counted positive when it falls. In the case of `COc1ccc(-n2c(SC3CCOC3=O)nc3ccccc3c2=O)cc1OC` (stereo not drawn), the inhibition was 7.23% (inactive).
In the case of `FC(F)(F)c1cccc(N2CCN(C3CC4CCC3C4)CC2)c1` (stereo not drawn) it was -3.5% (inactive); in that of `CC(C(=O)NCCN1CCOCC1)(c1ccccc1)c1ccccc1`, 9.67% (inactive); in that of `CCN(Cc1cc(OC)c(OC)c(OC)c1)C(=S)Nc1cccc(SC)c1`, 8.44% (inactive).
`COc1ccccc1CNS(=O)(=O)c1cc(C(=O)NCC2CCCO2)c(Cl)cc1Cl` (stereo not drawn): the inhibition is 4.61% (inactive).
Then `O=C(c1nc[nH]c1C(=O)N1CCN(c2ccccc2)CC1)N1CCN(c2ccccc2)CC1`, with 8.08% (inactive); and `CN(CC(=O)Nc1ccccc1C(F)(F)F)C(=O)COc1cccnc1[N+](=O)[O-]`, with 2.02% (inactive); and `C/C(=N\NC(=O)c1ccc(Cl)cc1)c1ccccn1`, with -1.19% (inactive).
As for `Cc1sc2ncnc(N3CCC(C(=O)Nc4ccc(S(N)(=O)=O)cc4)CC3)c2c1C`, the inhibition was 6.51% (inactive).
Regarding `O=C(c1cccc(F)c1)N1CCC(N2CCCCCC2)CC1`, the inhibition was 27% (inactive).
In the case of `CC1CCCC(N2CCN(C(=O)c3cccc(F)c3)CC2)C1` (stereo not drawn) it was 13.7% (inactive).
Then `CC(C)Oc1ccc(CNC(=O)c2cc(S(=O)(=O)N3CCOCC3)cn2C)cc1`, with 7.69% (inactive); and `Cc1ccc2c(CC(=O)O)coc2c1`, with -1.54% (inactive); and `Cc1ccc2c(CC(=O)OCc3csc(C)n3)coc2c1`, with 3% (inactive).
Then `COc1ccc(CN2CCN(C(=O)c3cc(-c4cccnc4)nc4ccc(Cl)cc34)CC2)c(OC)c1OC`, with 0.91% (inactive); and `CCCn1c(=O)c2c(C(F)(F)F)cc(-c3ccco3)nc2n(CCC)c1=O`, with 6.17% (inactive).
For `COc1cc(NC(=O)C/C(C)=N/NC(=O)C(OC)c2ccccc2)c(OC)cc1Cl` (stereo not drawn), the inhibition was 15.9% (inactive).
Then `C/C(CC(=O)Nc1ccc(N(C)C)cc1)=N\NC(=O)c1ccc(C(C)(C)C)cc1`, with 14.2% (inactive).
With `C/C(CC(=O)Nc1ccc(N(C)C)cc1)=N\NC(=O)c1cnccn1`, the inhibition was 25.8% (inactive).
Then `C/C(CC(=O)Nc1ccc(N(C)C)cc1)=N\NC(=O)c1ccc(Cl)cc1`, with 21.2% (inactive); and `COC(C(=O)N/N=C(\C)CC(=O)Nc1ccc(Cl)cc1C)c1ccccc1` (stereo not drawn), with 0.47% (inactive).
Then `C/C(CC(=O)Nc1ccc([N+](=O)[O-])cc1)=N\NC(=O)c1ccccc1[N+](=O)[O-]`, with 7.35% (inactive); and `C/C(CC(=O)Nc1ccc(N(C)C)cc1)=N\NC(=O)c1ccccn1`, with 16.9% (inactive); and `C/C(CC(=O)Nc1ccc([N+](=O)[O-])cc1)=N\NC(=O)c1ccccc1O`, with 3.2% (inactive).
Then `CC1(C)CC(=O)C2=C(C1)C(c1cn(-c3ccccc3)nc1-c1ccccc1)C(C#N)=C(N)O2` (stereo not drawn), with 2.04% (inactive).
Take `Cc1cc(Br)cc(C)c1NC(=S)NC(=O)CC(C)C`: the inhibition was 7.74% (inactive).
Then `NC(N)=NS(=O)(=O)c1ccc(N/C=C/C(=O)c2ccc(Cl)c(Cl)c2)cc1`, with 6.29% (inactive); and `COC(=O)[C@H](CCSC)NC(=O)Cn1cnc2c(OCc3ccccc3)ncnc21`, with 5.04% (inactive).
In the case of `COc1ccc(OCC(=O)NNC(=O)c2ccc3c(=O)n4c(nc3c2)CCC4)cc1` it was 8.67% (inactive); in that of `COc1ccc(S(=O)(=O)N2CCN(C(=O)c3ccco3)CC2)c(C)c1C`, 1.7% (inactive).
Then `O=C(O)c1cc(N2C(=O)C3C4C=CC(C4)C3C2=O)ccc1N1CCOCC1` (stereo not drawn), with 4.85% (inactive); and `O=C(Nc1nccs1)C1CCCN1/C=C/C(=O)C(F)(F)F` (stereo not drawn), with -1.71% (inactive); and `C=CCNC(=O)c1n[nH]c2c1CC(C(C)(C)CC)CC2` (stereo not drawn), with 8.27% (inactive).
For the compound `CCN(Cc1ccccc1)C(=O)C1CCC(CNc2c(N3CCOCC3)c(=O)c2=O)CC1` (stereo not drawn), the inhibition was 4.88% (inactive).
In the case of `C=CCN1CCN(C(=O)c2cc3c(s2)CCC(CC)C3)CC1` (stereo not drawn) it was 5% (inactive).
As to `COCCn1c(SCC(=O)Nc2ccc3c(c2)OCCO3)nc2c(c1=O)SC(C)C2` (stereo not drawn), the inhibition is 8.12% (inactive).
As to `CCN1C(=O)[C@H]2[C@@H](c3ccc(C)cc3)N3C(=O)N(c4ccc(OC)cc4)C(=O)[C@@]3(Cc3ccc(Cl)cc3)[C@H]2C1=O`, the inhibition is -2.48% (inactive).
Then `C/C(CC(=O)Nc1ccc2c(c1)OCCO2)=N\NC(=O)c1ccc([N+](=O)[O-])cc1Cl`, with 9.05% (inactive); and `C/C(CC(=O)Nc1ccc(N(C)C)cc1)=N\NC(=O)c1ccc(Cl)cc1Cl`, with 21.9% (inactive).
With `Cc1ccc(-c2cc(C(=O)Nc3ccc(S(=O)(=O)Nc4onc(C)c4C)cc3)[nH]n2)c(O)c1`, the inhibition is -1.18% (inactive).
In the case of `C#CCOCCOCCOCCNc1nc(N2CCOCC2)nc(N2CCN(C(=O)[C@H](Cc3ccc(O)cc3)n3cc([C@@H](N)C(C)CC)nn3)CC2)n1` (stereo partly drawn) it was 8.21% (inactive); in that of `CCN(Cc1ccncc1)Cc1c(O)ccc2ccccc12`, 15.9% (inactive); in that of `COc1cccc(CN(C)Cc2c(O)ccc3ccccc23)c1`, 3.54% (inactive).
In the case of `CN(C)Cc1c(O)ccc2ccccc12` it was 7.54% (inactive); in that of `COc1ccc(CN(C)Cc2c(O)ccc3ccccc23)cc1`, 9.58% (inactive); in that of `COc1ccc(/C(N)=N/OC(=O)Cc2cccs2)cc1`, 5.03% (inactive).
In the case of `CCOC(=O)C(N=Nc1nn[nH]n1)C(C)=O` (stereo not drawn) it was 14.3% (inactive); in that of `CC(=O)Nc1c(F)cc(Br)cc1F`, 7.06% (inactive).
Take `COCCN(C(=O)c1ccccc1)c1nnc(-c2cccnc2)s1`: the inhibition is 3.74% (inactive).
In the case of `C=CCn1c(=O)/c(=C/c2ccc(Cl)cc2)s/c1=C(\C#N)c1nnc2n1CCCCC2` it was 0.47% (inactive); in that of `C=CCn1c(=O)/c(=C/c2ccc(Cl)cc2)s/c1=C(/C#N)c1nnc2n1CCCCC2`, 3.92% (inactive).
Then `CN1CCN(Cc2nnc(-c3ccccc3)o2)CC1`, with 7.8% (inactive); and `CC1=CC(C2CC(=O)N(c3ccc(C)cc3)C2=O)CC2C(=O)N(c3ccc(C)cc3)C(=O)C12` (stereo not drawn), with 1.51% (inactive).
Then `Cn1cc(Br)c(-c2cccc(N3C(=O)CC(C)(C)CC3=O)c2)n1`, with 9.36% (inactive).
In the case of `Cc1cccc(-n2nc3c(c2NC(=O)CCCl)CSC3)c1`, the inhibition is 9.59% (inactive).
Then `Cc1ccc(-n2ncc(C(=O)Nc3cc(Cl)cc(Cl)c3)c2C2CCNCC2)cc1C`, with 10.4% (inactive); and `COc1ccc(CSc2nncn2N)cc1[N+](=O)[O-]`, with 2.61% (inactive); and `CC(=O)c1ccc(NC(=S)N2CCCC(CO)C2)cc1` (stereo not drawn), with 9.07% (inactive).
As for `OCC1CCCN(C(=S)Nc2ccc(Oc3ccccc3)cc2)C1` (stereo not drawn), the inhibition is 11.8% (inactive).
In the case of `Cc1ccccc1NC(=O)c1cccc2c1C(=O)N(C1CCCCC1)C2` it was 6.92% (inactive); in that of `COc1cc(Cc2nccc3cc(OC)c(OC)cc23)c(NC(C)=O)cc1OC`, 8.79% (inactive).
For `COc1cc2ccc(NC(C)=O)cc2cc1OC`, the inhibition is -17.4% (inactive).
In the case of `CCCC(=O)Nc1cc(OC)c(OC)cc1C(=O)O` it was 0.59% (inactive); in that of `COc1cc(NC(=O)c2cnc(NCc3ccccc3)nc2C)cc(OC)c1OC`, 10.3% (inactive).
In the case of `CCOC(=O)[C@@H]1[C@H]2COc3ccccc3[C@@H]2N2C(=O)N(c3cccc(Cl)c3)C(=O)[C@@]12C`, the inhibition was 7.95% (inactive).
Then `O=C(CCC(=O)Nc1ccc(F)cc1)N/N=C/c1cccnc1`, with 7.44% (inactive); and `Cc1ccnc(NS(=O)(=O)c2ccc(NC(=O)c3snnc3C)cc2)n1`, with 15.1% (inactive).
`c1ccc2c(c1)CCN(CCCNc1nc3ccccc3n3cnnc13)C2`: the inhibition was 5.26% (inactive).
In the case of `Cc1ccc(S(=O)(=O)Nc2nc(C)cc(NN)n2)cc1` it was 0.61% (inactive); in that of `COc1cc(C)nc(NS(=O)(=O)c2ccc(C)cc2)n1`, 5.36% (inactive); in that of `COC(=O)c1ccsc1NC(=O)c1ccc2c(c1)OCCO2`, 0.64% (inactive).
In the case of `O=C(CCCN=C1NS(=O)(=O)c2ccccc21)OCC(=O)c1ccc(F)cc1` it was 3.32% (inactive); in that of `Cc1cc(C(F)F)nn1CC(=O)NCc1ccc(Cl)cc1Cl`, 6.89% (inactive); in that of `COc1cc2[nH]c(=S)n(CCCN3CCOCC3)c(=O)c2cc1OC`, 12.7% (inactive).
In the case of `CCCSc1nc2cc(OC)c(OC)cc2c(=N)n1CCCN1CCOCC1` it was 20.6% (inactive).
Consider `Fc1cc2[nH]c(=S)[nH]c2c(Br)c1N1CCSCC1`, for which the inhibition is 8.85% (inactive).
In the case of `O=C(N/N=C/c1ccccc1O)c1cccc2ccccc12` it was 11.8% (inactive); in that of `C/C(=N\NC(=O)c1csc2ccccc12)c1ccc(O)cc1`, 26.2% (inactive).
Take `O=C(N/N=C/c1cccc(O)c1)c1csc2ccccc12`: the inhibition was -6.14% (inactive).
As to `O=C(N/N=C/c1cccc(F)c1)c1csc2c1CCCC2`, the inhibition is 11.6% (inactive).
Then `O=C(N/N=C/c1ccccc1)c1cccc2ccccc12`, with 7.64% (inactive); and `Cc1ccc(/C=N/NC(=O)c2csc3c2CCCC3)cc1`, with 7.82% (inactive).
`Cc1cc(S(=O)(=O)N2CC(=O)N(CCc3ccccc3)C(=O)C2)ccc1F`: the inhibition is 12.6% (inactive).
Then `CCC(C)N(CCNC(=O)c1ccc2c(c1)NC(=O)c1ccccc1S2)C1CCCCC1` (stereo not drawn), with 3.06% (inactive); and `COc1ccc(C(=O)CN2C(=O)NC3(CCCc4ccccc43)C2=O)c(OC)c1` (stereo not drawn), with 2.84% (inactive).
With `CN(C(=O)CSc1nnc(-c2cccc(F)c2)n1N)C1CCS(=O)(=O)C1` (stereo not drawn), the inhibition was 3.77% (inactive).
Then `Cc1csc(=O)n1CC(=O)OCC(=O)c1c(N)n(CC(C)C)c(=O)n(C)c1=O`, with -0.27% (inactive); and `Cc1nc2ccccc2c(-c2ccccc2)c1CC(=O)O`, with 5.79% (inactive).
Then `Cc1nc2ccccc2n1CC(=O)c1ccccc1`, with 15.2% (inactive); and `COc1ccccc1OCC(=O)NCC1CCCN(C(=O)c2cccc(C)c2)C1` (stereo not drawn), with 12.2% (inactive).
In the case of `CCN(CC)CCNc1ccc(CO)c2oc3ccccc3c(=O)c12` it was 16.8% (inactive); in that of `CN(C)CCNc1ccc(Cl)cc1[N+](=O)[O-]`, -0.93% (inactive); in that of `CCN(CC)CCNc1ccc(CO)c2oc3cc(Cl)ccc3c(=O)c12`, 4.45% (inactive).
Consider `O=c1c2ccccc2sc2c(CO)ccc(NCCN3CCCCC3)c12`, for which the inhibition was 27.3% (inactive).
In the case of `CCN(CC)CCNc1ccc(CO)c2sc3ccccc3c(=O)c12` it was 16.6% (inactive); in that of `Cc1cc(O)cc2c(=O)c3ccccc3sc12`, 8.36% (inactive); in that of `COc1ccc2sc3ccccc3c(=O)c2c1OC`, 2.12% (inactive).
On to `CN(C)CCNC(=O)c1cc2sc3ccccc3c2s1`, for which the inhibition is 11.4% (inactive).
